Screening results (PubChem)
Hits are enriched below; roughly 31% of the tested compounds scored in any of these assays.
CYP2C9 inhib: inhibitors of human CYP2C9; inhibition, % at 5 µM; P11712; 20% of 96,000 active; CYP2C9 Supersomes, luciferin-H conversion, luminescence; AID 777;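 active = blocking of liver enzyme CYP2C9 beyond about 50% at 5 µM, limit read from the data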
CYP2C19 activ: increases human CYP2C19 enzyme activity. AID 1025. 96,000 tested, under 10 active. activation factor at 5 µM. recombinant CYP2C19, luciferin-H EGE luminescence; active compounds read high; 0 = fully inhibited enzyme, 1 = untreated enzyme. P33261;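 active = activation factor of at least 2 at 5 µM in the primary screen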
Target sequence (P33261 whole entry, looked up): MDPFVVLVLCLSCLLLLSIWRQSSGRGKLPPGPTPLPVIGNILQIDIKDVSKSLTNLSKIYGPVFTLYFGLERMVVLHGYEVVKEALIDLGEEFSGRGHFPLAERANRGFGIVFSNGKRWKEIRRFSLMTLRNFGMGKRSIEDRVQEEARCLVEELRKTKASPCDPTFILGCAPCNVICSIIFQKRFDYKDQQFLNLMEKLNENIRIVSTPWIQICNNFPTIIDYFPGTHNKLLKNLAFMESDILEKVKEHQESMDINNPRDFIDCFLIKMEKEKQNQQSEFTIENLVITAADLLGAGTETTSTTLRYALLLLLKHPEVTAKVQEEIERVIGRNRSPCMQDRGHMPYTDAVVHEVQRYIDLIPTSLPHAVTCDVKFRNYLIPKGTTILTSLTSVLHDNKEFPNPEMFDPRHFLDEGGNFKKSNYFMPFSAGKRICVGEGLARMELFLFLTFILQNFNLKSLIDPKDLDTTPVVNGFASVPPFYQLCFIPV
CYP2C9 activ: activators of human CYP2C9. P11712. recombinant CYP2C9, luciferin-H conversion, luminescence; active compounds read high; factor 1 = untreated enzyme, 0 = blocked. activation factor at 5 µM. 1.4% of 96,000 active;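 active = activation factor of 2 or more for CYP2C9 at a 5 µM dose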
CYP2C19 inhib: human CYP2C19 inhibition; 21% of 96,000 active; inhibition, % at 5 µM; P33261; CYP2C19 Supersomes, luciferin-H EGE luminescence, 30 min; AID 778;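 active = CYP2C19 inhibition above a set limit at 5 µM in the primary screen, cut at about 50% in these data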
PLAP activator: activators of human placental alkaline phosphatase. P05187. 1.2% of 96,000 active. activation fold at 20 µM. purified PLAP enzyme, luminescent substrate read-out; active compounds read high; in the data active = activation fold above about 2
A number is an active result; 0 = inactive.

SMILES	CYP2C9 inhib	CYP2C19 activ	CYP2C9 activ	CYP2C19 inhib	PLAP activator
CCC(=O)Nc1c(-c2cccs2)c(=O)c2ccccc2n1C	0	0	0	0	0
Clc1ccc(-c2nn3c(-c4ccccn4)nnc3s2)c(Cl)c1	0	0	0	0	0
CCOC(=O)c1ccc(N2CSC3=C(C#N)C(c4ccc(OC)cc4OC)CC(=O)N3C2)cc1 (configuration not stated)	91	0	0	52	0
CCN(C(=O)CSc1nnc(-c2ccccc2Cl)n1C1CCCC1)C1CCS(=O)(=O)C1 (configuration not stated)	79	0	0	0	0
O=C(c1ccc2ccccc2c1)N1CCN(c2ccc([N+](=O)[O-])c(N3CCOCC3)c2)CC1	65	0	0	0	0
Nc1nnnn1CC(=O)OCc1cccc(Br)c1	0	0	2.6	0	0
Cc1cc(C2C(=O)C(C(=O)c3ccc(Cl)cc3)C(=O)CC2(C)C)on1 (configuration not stated)	0	0	0	0	0
CCn1c(SCC(=O)Nc2cc(C)on2)nc2c(c1=O)SC(C)C2 (configuration not stated)	62.3	0	0	0	0
Cc1ccc(C2(C)NC(=O)N(CC(=O)Nc3ccc4c(c3)OCO4)C2=O)cc1 (configuration not stated)	82	0	0	0	0
COc1ccccc1CNC(=O)CN(c1ccc(C)cc1)S(=O)(=O)c1c(C)nn(C)c1C	81	0	0	70	0
COCCn1nnnc1C(c1ccc(OC)cc1OC)N1CCN(c2ccccc2)CC1 (configuration not stated)	0	0	0	0	0
Cc1cccc(C(=O)N2CCN(Cc3ccc4c(c3)OCO4)CC2)c1	0	0	0	91.9	0
Cc1c(-c2nnnn2-c2ccc(F)cc2)cnc2cc3c(cc12)OCO3	0	0	0	0	0
O=C(O)CCCCCCCCCC(=O)c1cccs1	0	0	0	0	0
COc1ccc(N2CCn3c2nc2c3c(=O)n(CCc3ccccc3)c(=O)n2C)cc1	0	0	0	0	0
COc1ccc(S(=O)(=O)N2CCN(Cc3ccc4c(c3)OCO4)CC2)c2ccccc12	74	0	0	89	0
COc1ccc(C(CNC(=O)c2cc(=O)[nH]c3ccccc23)N2CCCC2)cc1 (configuration not stated)	0	0	0	0	0
O=C(Nc1nccs1)C1(S(=O)(=O)c2ccc(Cl)cc2)CC1	0	0	0	0	0
CSc1ccccc1NC(=O)COc1ccc(S(=O)(=O)N2CCCC2)cc1	80	0	0	0	0
OC(COCc1ccc2c(c1)OCO2)CN1CCN(Cc2ccccc2)CC1 (configuration not stated)	0	0	0	0	0
COc1ccc(C(=O)N2CCN(S(=O)(=O)c3cc(Cl)ccc3OC)CC2)cc1	0	0	0	67	0
COC(=O)c1cccc(N2C(=O)C(Cl)=C(N3CCOCC3)C2=O)c1	0	0	0	61	0
O=C(CCCCn1c(=O)c2ccccc2n(CC(=O)NC2CCCC2)c1=O)NCc1ccco1	62	0	0	0	0
CCN(CC)C(=O)COc1ccc(Br)cc1Cl	0	0	0	82	0
COc1cc(NC(=O)CCN2CCN(c3ccccc3F)CC2)cc(OC)c1	63	0	0	0	0
SMILES	CYP2C9 inhib	CYP2C19 activ	CYP2C9 activ	CYP2C19 inhib	PLAP activator
CCOC(=O)C(NC(=O)CC)(Nc1ccc(S(=O)(=O)Nc2cc(C)on2)cc1)C(F)(F)F (configuration not stated)	0	0	0	0	0
CCc1sc(NC(=O)COC)nc1-c1ccccc1	57	0	0	75	0
O=C(c1cn(CC(=O)N2CCCC2)c2ccccc12)C1CCCCC1	50.5	0	0	53.8	0
COc1ccc(N2CCN(C(=O)CN(c3ccccc3)S(C)(=O)=O)CC2)cc1	0	0	0	0	0
COCCNC(=O)C(c1ccco1)N(C(=O)Cn1nnc2ccccc21)c1cc(C)ccc1C (configuration not stated)	0	0	0	0	0
Cc1cc(-c2[nH]nc3c2C(c2cccc(O)c2)C(C#N)=C(N)O3)c(C)s1 (configuration not stated)	51	0	0	88	0
N#C/C(=N\Nc1ccc(Cl)cc1)C(=O)c1ccccc1	0	0	0	69	0
CC(C(=O)N1CCOCC1)(c1ccccc1)c1ccccc1	0	0	0	94	0
CC1CN(C2CCN(S(=O)(=O)Cc3ccccc3)CC2)CC(C)O1 (configuration not stated)	0	0	0	0	0
COc1ccc(-c2cc(C(=O)N3CCN(c4ccccn4)CC3)c3ccccc3n2)cc1	76.9	0	0	58.6	0
COc1ccccc1NC(=O)CSc1nnc(-c2ccncc2)n1CC1CCCO1 (configuration not stated)	0	0	0	0	0
O=C(CSc1nc2cccnc2n1Cc1ccccc1)NCc1ccco1	0	0	0	58	0
CCCCN1C(=O)c2ccc(C(=O)Nc3c(N)n(CCCC)c(=O)n(C)c3=O)cc2C1=O	56.5	0	0	0	0
O=c1ccc(NS(=O)(=O)c2ccc(Cl)cc2)cn1Cc1ccc(Cl)c(Cl)c1	90	0	0	97	0
CC(C)OCCCNC(=O)c1cc2c(s1)CS(=O)(=O)C2	0	0	0	0	0
Cc1cccc(N2CCN(S(=O)(=O)c3ccc4c(c3)CCN4C(=O)CCC(=O)O)CC2C)c1 (configuration not stated)	0	0	0	0	0
O=C(NCCN1C(=O)CCC1=O)c1ccncc1	0	0	0	0	0
COc1ccccc1C(=O)Nc1ccc2c(c1)OCO2	0	0	0	89.8	0
CCOC(=O)c1cnc2ccc(C(=O)OC)cc2c1NCc1ccco1	0	0	0	0	0
Cc1ccc(S(=O)(=O)N2CCC(C(=O)NCc3cccnc3)CC2)cc1	0	0	0	0	0
CC(SC1=NCCS1)C(=O)Nc1nnc(-c2ccc(F)cc2)s1 (configuration not stated)	0	0	0	0	0
CCCc1c(O)c2ccccc2n(-c2ccccc2)c1=O	0	0	0	0	0
C=CCn1c(C)cc(C(=O)CSc2nnc(-c3cccc(S(=O)(=O)N(CC)CC)c3)o2)c1C	89.3	0	0	86.8	0
Cc1ccc(N2CC(C(=O)N3CCN(c4ccccc4)CC3)CC2=O)cc1 (configuration not stated)	0	0	0	0	0
Cc1ccccc1OCC(O)Cn1c(NCc2ccco2)nc2c1c(=O)n(C)c(=O)n2C (configuration not stated)	93	0	0	87	0
SMILES	CYP2C9 inhib	CYP2C19 activ	CYP2C9 activ	CYP2C19 inhib	PLAP activator
CCCCN(c1ccccc1)c1ncnc2nc[nH]c12	0	0	0	0	0
O=C(OCc1c(F)cccc1Cl)c1cnccn1	0	0	0	0	0
O=C(CN1C2=NCCN2c2ccccc21)c1ccco1	0	0	0	0	0
c1ccc(CSc2nnc(-c3ccco3)n2Cc2ccco2)cc1	0	0	0	77.8	0
CCCCNCCCCOc1ccccc1	0	0	0	0	0
COc1ccc(S(=O)(=O)N2CCN(C(=O)[C@@H]3CCC(=O)N3C3OC(=O)c4ccccc43)CC2)cc1 (some centres not stated)	0	0	0	0	0
CCn1c(SCC(=O)Nc2nc(C)cs2)nnc1C(NC(=O)c1ccccc1Cl)C(C)C (configuration not stated)	0	0	0	51.8	0
O=C(CCn1c(=O)c2ccccc2n(CC(=O)NC2CCCC2)c1=O)NCc1ccco1	54	0	0	0	0
CC(C)CC(=O)Nc1nc2c(c(=O)[nH]1)CCCC2	0	0	0	0	0
CCN(CC)S(=O)(=O)c1ccc(NC(=O)C2CCCO2)cc1 (configuration not stated)	0	0	0	0	0
COCCNC(=O)CSc1nc(-c2ccccc2)cs1	0	0	0	0	0
